# Measurements taken from PubChem BioAssay (NCATS).
# Records with an inconclusive call do not appear. Active and inactive are the calls of the source. Calls come from the whole dose curve; as a rule, active = well fitted inhibition curve with a large enough effect; inconclusive = small, poorly fitted or top-dose-only effect, or effect the other way; inactive = flat fitted curve, though single readings scatter.
# Target: ATP-dependent 6-phosphofructokinase (Trypanosoma brucei brucei) (UniProt O15648)
# Sequence (O15648 whole entry, looked up): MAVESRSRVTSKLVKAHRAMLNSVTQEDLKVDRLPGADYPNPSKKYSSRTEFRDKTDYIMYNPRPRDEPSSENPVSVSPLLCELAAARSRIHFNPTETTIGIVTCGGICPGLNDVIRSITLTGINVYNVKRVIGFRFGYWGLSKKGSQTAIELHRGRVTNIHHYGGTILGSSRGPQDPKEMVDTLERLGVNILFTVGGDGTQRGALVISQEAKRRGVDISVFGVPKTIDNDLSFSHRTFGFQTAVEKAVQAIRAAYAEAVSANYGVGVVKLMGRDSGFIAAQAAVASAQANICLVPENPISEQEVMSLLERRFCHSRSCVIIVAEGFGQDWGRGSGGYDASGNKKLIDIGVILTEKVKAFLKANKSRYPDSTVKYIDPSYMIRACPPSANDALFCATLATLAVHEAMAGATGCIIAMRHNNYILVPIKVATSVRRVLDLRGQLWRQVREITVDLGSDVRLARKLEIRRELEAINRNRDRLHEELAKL
# Experiment: qHTS Assay to Find Inhibitors of T. brucei phosphofructokinase: hit validation (AID 492961);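 note: luminescence reports ADP formed as PFK phosphorylates fructose-6-phosphate with ATP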
# Conditions: T. brucei PFK, ADP-Glo luminescence; series mostly up to 51.4 µM; activity change, negative = inhibition: at the top concentration
# How it was run: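 Reaction: 0.1 M triethanolamine pH 8.0, 5 mM MgCl2, F6P 0.5 mM, ATP 0.1 mM, PFK 1.25 nM, 45 min RT. Read-out: ADP-Glo luminescence. Analysis: concentration-response fits, classed by r2 and efficacy.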
# % is set by controls: 0 for no effect and ±100 for the full control effect.
row,SMILES,"activity change, negative = inhibition"
1,CCCCCCCCCCCC[N+](C)(C)CCOc1ccccc1,4.14% (inactive)
2,C[C@]12C=CC(=O)C=C1CC[C@@H]1[C@@H]2CC[C@@]2(C)[C@H]1CC[C@]2(C)O,-7.28% (inactive)
3,CC(C)(O)C(Cl)(Cl)Cl,-1.57% (inactive)
4,CN1C(=O)[C@@H](NC(=O)c2cc3ccccc3[nH]2)N=C(c2ccccc2)c2ccccc21,6.14% (inactive)
5,CC(C)(C)OC(=O)c1ncn2c1[C@@H]1CCCN1C(=O)c1c(Br)cccc1-2,0% (inactive)
6,COP(=O)(OC)OC=C(Cl)Cl,-1.97% (inactive)
7,CN1CCc2cc(Cl)c(O)cc2[C@H]2c3ccccc3CC[C@@H]21,-4.85% (inactive)
8,O=C(CCCN1CCC(n2c(=O)[nH]c3ccccc32)CC1)c1ccc(F)cc1,2.61% [at 24.3 µM] (inactive)
9,O=C1NCN(c2ccccc2)C12CCN(CCCOc1ccc(F)cc1)CC2,-5.75% (inactive)
10,CC(C)NCC(O)c1ccc(N)c(C#N)c1 (centres undefined),14.1% (inactive)
11,CCN(CC)CCOC(=O)C(C)(c1ccccc1)c1ccccc1,-4.31% (inactive)
12,OC(c1ccccc1)(c1ccccc1)C1CCNCC1,-4.59% [at 24.3 µM] (inactive)
13,Oc1ccc2[nH]cc(CCCCN3CC=C(c4ccccc4)CC3)c2c1,-2.05% (inactive)
14,Cc1ccc(N=CN(C)C=Nc2ccc(C)cc2C)c(C)c1,-6.63% (inactive)
15,Clc1ccc(CO/N=C(\Cn2ccnc2)c2ccc(Cl)cc2Cl)c(Cl)c1,17.6% (inactive)
16,ClC1=C(Cl)C2(Cl)C(CBr)CC1(Cl)C2(Cl)Cl (centres undefined),-0.0623% (inactive)
17,C[N+](C)(C)CCOC(=O)C(O)(c1ccccc1)c1ccccc1,-6.7% (inactive)
18,Cc1c(Cl)c(=O)oc2cc(OP(=O)(OCCCl)OCCCl)ccc12,11.6% (inactive)
19,CCNc1nc(Cl)nc(NCC)n1,3% (inactive)
